Experimental data from the supplement of paper PMC10849652.
About 7,900 targets were measured; listed, in parts, are those with a hit and a random draw of the rest. About 0.6% of all pairs of compound and target were hits. A number with no mark means an inactive call.

What was measured:
Experiment in all cases: log2 fold change, soluble protein after heating vs DMSO (PISA); higher = thermal stabilisation; K562 cells, 10 uM, 30 min; active = over 0.2 and 3.5 SD of the protein, either way, in both replicates (recomputed)
[1] = compound: CS(=O)(=O)c1ccc(-c2cnc(N)c(C(=O)Nc3ccccc3)n2)cc1
In short: (§1)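 K562 cells at 2×10^6 cells/mL were given 10 μM compound for 30 min. Aliquots then went through 3 min of heating across 48°C-58°C, were pooled, and were extracted in PBS with 0.5% NP-40 at 4°C, and the supernatant after 21,000xg for 90 min was quantified by TMTpro 16plex LC-MS/MS with channel sums equalised. Thermal stability relative to control samples, from duplicates, is given as log2 fold change.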

crizotinib = compound: C[C@@H](Oc1cc(-c2cnn(C3CCNCC3)c2)cnc1N)c1c(Cl)ccc(F)c1Cl [crizotinib]
In short: as §1

[2] = compound: C[C@@H]1COCCN1C2=NC(=NC(=C2)C3(CC3)S(=O)(=O)C)C4=C5C=CNC5=CC=C4
In short: as §1

[3] = compound: C[C@H](C1=CC=C(C=C1)C(=O)NC2=C3C=CNC3=NC=C2)N
In short: as §1

duvelisib = compound: C[C@H](Nc1ncnc2nc[nH]c12)c1cc2cccc(Cl)c2c(=O)n1-c1ccccc1 [duvelisib]
In short: as §1

gandotinib = compound: Cc1cc(Nc2cc(CN3CCOCC3)c3nc(C)c(Cc4ccc(Cl)cc4F)n3n2)n[nH]1 [gandotinib]
In short: as §1

tozasertib = compound: Cc1cc(Nc2cc(N3CCN(C)CC3)nc(Sc3ccc(NC(=O)C4CC4)cc3)n2)n[nH]1 [tozasertib]
In short: as §1

[4] = compound: Cc1cc(SCc2sc(-c3ccc(C(F)(F)F)cc3)nc2C)ccc1OCC(=O)O
In short: as §1

doramapimod = compound: Cc1ccc(-n2nc(C(C)(C)C)cc2NC(=O)Nc2ccc(OCCN3CCOCC3)c3ccccc23)cc1 [doramapimod]
In short: as §1

ispinesib = compound: Cc1ccc(C(=O)N(CCCN)[C@@H](c2nc3cc(Cl)ccc3c(=O)n2Cc2ccccc2)C(C)C)cc1 [ispinesib]
In short: as §1

Sequence of UniProt Q9NTJ5 (Q9NTJ5 whole entry, looked up): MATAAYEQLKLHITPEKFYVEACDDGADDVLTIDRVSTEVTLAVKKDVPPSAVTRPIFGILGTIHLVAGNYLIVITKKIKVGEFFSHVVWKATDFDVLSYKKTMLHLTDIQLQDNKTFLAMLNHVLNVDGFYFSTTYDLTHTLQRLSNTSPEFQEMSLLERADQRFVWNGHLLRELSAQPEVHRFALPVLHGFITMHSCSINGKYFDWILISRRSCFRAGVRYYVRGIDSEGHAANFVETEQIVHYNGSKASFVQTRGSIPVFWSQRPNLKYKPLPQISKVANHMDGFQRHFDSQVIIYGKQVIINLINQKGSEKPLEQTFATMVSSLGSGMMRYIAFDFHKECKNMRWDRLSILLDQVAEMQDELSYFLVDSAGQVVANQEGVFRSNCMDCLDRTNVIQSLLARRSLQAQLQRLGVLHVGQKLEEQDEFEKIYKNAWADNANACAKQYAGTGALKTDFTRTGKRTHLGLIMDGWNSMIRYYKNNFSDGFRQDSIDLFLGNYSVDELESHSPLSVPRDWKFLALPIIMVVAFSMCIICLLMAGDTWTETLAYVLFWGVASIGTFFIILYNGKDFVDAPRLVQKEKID
Sequence of UniProt P51151 (P51151 whole entry, looked up): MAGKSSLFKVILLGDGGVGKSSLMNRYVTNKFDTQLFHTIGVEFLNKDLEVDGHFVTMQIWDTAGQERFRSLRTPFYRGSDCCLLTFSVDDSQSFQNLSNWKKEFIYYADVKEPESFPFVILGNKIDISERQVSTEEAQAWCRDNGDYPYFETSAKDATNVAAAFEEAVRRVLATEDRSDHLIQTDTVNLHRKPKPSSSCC
Sequence of UniProt O15027 (O15027 whole entry, looked up): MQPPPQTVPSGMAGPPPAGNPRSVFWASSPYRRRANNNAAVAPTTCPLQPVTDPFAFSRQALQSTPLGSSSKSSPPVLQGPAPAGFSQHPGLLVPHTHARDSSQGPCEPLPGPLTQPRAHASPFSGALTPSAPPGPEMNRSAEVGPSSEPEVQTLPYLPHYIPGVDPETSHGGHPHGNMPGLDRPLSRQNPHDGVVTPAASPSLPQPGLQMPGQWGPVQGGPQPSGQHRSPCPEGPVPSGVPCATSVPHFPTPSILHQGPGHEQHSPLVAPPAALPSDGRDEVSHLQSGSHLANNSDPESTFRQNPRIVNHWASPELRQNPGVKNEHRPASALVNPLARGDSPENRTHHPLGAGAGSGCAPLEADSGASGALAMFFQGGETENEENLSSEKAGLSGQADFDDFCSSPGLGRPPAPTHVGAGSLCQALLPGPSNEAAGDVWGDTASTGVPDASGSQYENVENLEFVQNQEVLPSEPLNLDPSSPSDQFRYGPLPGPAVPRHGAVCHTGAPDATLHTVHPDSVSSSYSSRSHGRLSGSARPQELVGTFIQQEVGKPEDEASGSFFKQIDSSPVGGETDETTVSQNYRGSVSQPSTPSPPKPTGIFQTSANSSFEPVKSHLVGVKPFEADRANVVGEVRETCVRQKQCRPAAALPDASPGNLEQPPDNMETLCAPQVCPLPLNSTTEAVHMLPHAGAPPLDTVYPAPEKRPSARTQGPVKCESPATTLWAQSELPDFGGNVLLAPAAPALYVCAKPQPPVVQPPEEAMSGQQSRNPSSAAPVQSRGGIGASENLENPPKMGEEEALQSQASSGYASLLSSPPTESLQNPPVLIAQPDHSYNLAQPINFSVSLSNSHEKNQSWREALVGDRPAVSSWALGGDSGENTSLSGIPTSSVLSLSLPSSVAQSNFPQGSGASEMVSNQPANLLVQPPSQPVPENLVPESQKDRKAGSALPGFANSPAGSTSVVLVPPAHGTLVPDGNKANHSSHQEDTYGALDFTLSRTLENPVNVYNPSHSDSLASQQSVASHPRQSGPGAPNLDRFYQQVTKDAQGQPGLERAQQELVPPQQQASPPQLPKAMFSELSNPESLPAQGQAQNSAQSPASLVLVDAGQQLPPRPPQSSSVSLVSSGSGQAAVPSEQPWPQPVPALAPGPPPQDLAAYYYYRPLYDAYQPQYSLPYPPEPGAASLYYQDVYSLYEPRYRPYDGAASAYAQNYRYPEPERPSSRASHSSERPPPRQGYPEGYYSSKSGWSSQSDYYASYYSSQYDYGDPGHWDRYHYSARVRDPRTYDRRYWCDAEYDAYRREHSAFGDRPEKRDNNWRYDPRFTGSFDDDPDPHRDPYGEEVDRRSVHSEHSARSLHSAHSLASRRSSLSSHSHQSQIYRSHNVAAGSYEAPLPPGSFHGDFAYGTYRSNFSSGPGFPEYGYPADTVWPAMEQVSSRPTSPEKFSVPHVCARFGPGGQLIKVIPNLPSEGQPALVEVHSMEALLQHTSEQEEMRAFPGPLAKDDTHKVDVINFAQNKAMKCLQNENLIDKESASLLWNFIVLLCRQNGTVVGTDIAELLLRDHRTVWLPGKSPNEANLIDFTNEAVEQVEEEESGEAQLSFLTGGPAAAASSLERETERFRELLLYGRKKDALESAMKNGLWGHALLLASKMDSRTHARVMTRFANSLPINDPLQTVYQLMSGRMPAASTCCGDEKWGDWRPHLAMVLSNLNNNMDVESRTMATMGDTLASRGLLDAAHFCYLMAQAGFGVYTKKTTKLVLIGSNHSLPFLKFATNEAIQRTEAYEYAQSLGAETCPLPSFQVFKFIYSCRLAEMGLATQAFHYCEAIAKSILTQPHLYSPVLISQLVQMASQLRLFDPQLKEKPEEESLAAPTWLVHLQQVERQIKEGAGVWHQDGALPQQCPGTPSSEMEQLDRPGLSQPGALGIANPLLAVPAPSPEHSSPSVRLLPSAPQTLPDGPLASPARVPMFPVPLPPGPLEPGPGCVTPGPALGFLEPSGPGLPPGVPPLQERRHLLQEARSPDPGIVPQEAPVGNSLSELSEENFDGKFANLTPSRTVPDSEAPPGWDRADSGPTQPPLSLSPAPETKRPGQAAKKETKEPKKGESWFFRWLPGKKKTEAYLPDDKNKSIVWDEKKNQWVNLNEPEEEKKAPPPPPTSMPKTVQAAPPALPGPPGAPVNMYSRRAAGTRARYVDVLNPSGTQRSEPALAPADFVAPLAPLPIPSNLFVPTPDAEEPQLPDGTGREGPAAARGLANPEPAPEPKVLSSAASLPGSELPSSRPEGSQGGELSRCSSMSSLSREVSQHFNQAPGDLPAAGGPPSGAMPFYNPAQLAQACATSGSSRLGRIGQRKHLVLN
Sequence of UniProt Q06609 (Q06609 whole entry, looked up): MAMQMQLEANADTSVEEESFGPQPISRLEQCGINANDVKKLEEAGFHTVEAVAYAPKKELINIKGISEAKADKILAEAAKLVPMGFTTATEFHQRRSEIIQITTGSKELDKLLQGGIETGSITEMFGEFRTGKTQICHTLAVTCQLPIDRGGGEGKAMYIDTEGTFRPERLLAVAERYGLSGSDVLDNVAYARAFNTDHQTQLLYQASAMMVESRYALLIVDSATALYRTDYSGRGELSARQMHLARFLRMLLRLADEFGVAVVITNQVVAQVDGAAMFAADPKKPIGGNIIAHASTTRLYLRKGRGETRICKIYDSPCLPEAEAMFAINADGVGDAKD
Sequence of UniProt O75792 (O75792 whole entry, looked up): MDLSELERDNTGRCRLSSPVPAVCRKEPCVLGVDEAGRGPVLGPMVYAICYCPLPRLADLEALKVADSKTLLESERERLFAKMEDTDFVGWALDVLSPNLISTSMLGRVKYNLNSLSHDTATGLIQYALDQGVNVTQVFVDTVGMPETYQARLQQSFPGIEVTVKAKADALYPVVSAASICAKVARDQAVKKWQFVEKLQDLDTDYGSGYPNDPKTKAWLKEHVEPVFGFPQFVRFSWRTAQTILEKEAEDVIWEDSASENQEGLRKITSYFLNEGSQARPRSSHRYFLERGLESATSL
Sequence of UniProt Q8N5L8 (Q8N5L8 whole entry, looked up): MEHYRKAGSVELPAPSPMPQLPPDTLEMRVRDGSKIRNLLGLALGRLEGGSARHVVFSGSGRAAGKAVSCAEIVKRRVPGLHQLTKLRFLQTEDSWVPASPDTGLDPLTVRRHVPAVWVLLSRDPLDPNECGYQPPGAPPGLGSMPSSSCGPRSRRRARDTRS
Sequence of UniProt Q01974 (Q01974 whole entry, looked up): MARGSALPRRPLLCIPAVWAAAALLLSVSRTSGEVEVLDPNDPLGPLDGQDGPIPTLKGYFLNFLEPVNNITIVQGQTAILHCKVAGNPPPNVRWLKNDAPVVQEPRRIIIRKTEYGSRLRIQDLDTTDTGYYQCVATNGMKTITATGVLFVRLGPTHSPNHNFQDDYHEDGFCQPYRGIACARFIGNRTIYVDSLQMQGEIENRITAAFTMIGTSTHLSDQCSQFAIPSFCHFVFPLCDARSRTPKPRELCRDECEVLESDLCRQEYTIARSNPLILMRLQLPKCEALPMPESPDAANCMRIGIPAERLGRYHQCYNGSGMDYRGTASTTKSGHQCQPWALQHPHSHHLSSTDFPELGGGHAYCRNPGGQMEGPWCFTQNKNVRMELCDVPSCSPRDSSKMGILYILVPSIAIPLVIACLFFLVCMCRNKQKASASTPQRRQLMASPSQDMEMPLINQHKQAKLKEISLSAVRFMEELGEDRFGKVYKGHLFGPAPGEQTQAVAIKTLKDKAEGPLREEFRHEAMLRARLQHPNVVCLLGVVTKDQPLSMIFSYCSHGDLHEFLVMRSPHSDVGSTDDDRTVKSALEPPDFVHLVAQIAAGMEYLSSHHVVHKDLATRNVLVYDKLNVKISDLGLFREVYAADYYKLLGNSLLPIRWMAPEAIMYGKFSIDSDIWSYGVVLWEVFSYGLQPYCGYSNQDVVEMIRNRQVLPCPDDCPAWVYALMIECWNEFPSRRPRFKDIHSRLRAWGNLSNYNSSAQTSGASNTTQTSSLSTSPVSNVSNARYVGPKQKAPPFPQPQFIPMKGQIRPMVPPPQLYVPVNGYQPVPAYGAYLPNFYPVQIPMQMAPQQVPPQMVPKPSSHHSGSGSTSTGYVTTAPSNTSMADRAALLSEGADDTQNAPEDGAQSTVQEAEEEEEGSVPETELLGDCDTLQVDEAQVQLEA

| Target | log2 fold change [1] | log2 fold change (crizotinib) | log2 fold change [2] | log2 fold change [3] | log2 fold change (duvelisib) | log2 fold change (gandotinib) | log2 fold change (tozasertib) | log2 fold change [4] | log2 fold change (doramapimod) | log2 fold change (ispinesib) |
| --- | --- | --- | --- | --- | --- | --- | --- | --- | --- | --- |
| RBM4 (UniProt Q9BWF3) | -0.024 | -0.04 | -0.081 | 0.06 | -0.058 | -0.037 | -0.023 | 0.021 | 0.021 | -0.094 |
| RAB9A (UniProt P51151) | 0.007 | -0.119 | -0.006 | -0.044 | 0.04 | 0 | 0.018 | 0.016 | 0.018 | -0.168 |
| SH3GL1 (UniProt Q99961) | 0.067 | -0.144 | 0.024 | 0.062 | 0.019 | -0.031 | 0.045 | 0.103 | 0.007 | -0.156 |
| SAAL1 (UniProt Q96ER3) | 0.013 | -0.129 | 0.047 | 0.008 | 0.036 | 0.022 | -0.044 | 0.019 | -0.006 | -0.049 |
| RAD51 (UniProt Q06609) | 0.005 | -0.061 | -0.079 | -0.019 | 0.108 | 0.01 | -0.026 | -0.005 | -0.025 | -0.009 |
| RAVER1 (UniProt E9PAU2) | 0.061 | 0.049 | 0.188 | -0.381 | 0.066 | -0.091 | 0.264 | 0.132 | 0.002 | -0.171 |
| SEC16A isoform 5 (UniProt O15027) | -0.032 | -0.231 | -0.113 | 0.143 | 0.004 | 0.087 | -0.014 | 0.118 | 0.023 | -0.119 |
| RPP25L (UniProt Q8N5L8) | -0.031 | 0.059 | -0.014 | 0.145 | 0.06 | 0.045 | -0.01 | -0.019 | -0.005 | -0.027 |
| RHOXF2 (UniProt Q9BQY4) | 0.027 | 0.001 | 0.073 | 0.018 | 0.04 | -0.045 | -0.029 | -0.092 | 0.008 | 0.009 |
| SLC19A1 (UniProt P41440) | -0.097 | 0.086 | 0.041 | -0.088 | 0.135 | -0.107 | -0.04 | 0.012 | -0.037 | 0.083 |
| RPS19 (UniProt P39019) | -0.12 | 0.023 | -0.309 | 0.182 | -0.11 | 0.201 | 0.033 | 0.018 | 0.05 | -0.081 |
| SIDT2 isoform 2 (UniProt Q8NBJ9) | 0.132 | -0.026 | -0.017 | -0.004 | 0.059 | 0.006 | 0.004 | -0.186 | 0.254 | -0.143 |
| SCCPDH (UniProt Q8NBX0) | 0.074 | 0.333 | 0.058 | -0.093 | 0.068 | 0.313 | -0.018 | 0.124 | 0.007 | 0.081 |
| RRAGB (UniProt Q5VZM2) | 0.016 | -0.131 | 0.01 | -0.123 | 0.01 | -0.008 | -0.007 | -0.011 | 0.015 | -0.065 |
| RPS3A (UniProt P61247) | -0.064 | 0.022 | -0.182 | 0.196 | -0.09 | 0.175 | 0.016 | 0.029 | 0.044 | -0.072 |
| RNASEH2A (UniProt O75792) | 0.106 | -0.134 | -0.045 | -0.032 | 0.011 | 0.156 | -0.028 | 0.029 | -0.023 | -0.001 |
| RSRC1 (UniProt Q96IZ7) | 0.007 | -0.059 | 0.027 | -0.386 (active) | 0.086 | 0.176 | -0.079 | -0.034 | 0.051 | 0.037 |
| RBM39 (UniProt Q14498) | -0.043 | -0.114 | 0.033 | -0.01 | -0.012 | -0.052 | 0.081 | 0.036 | -0.02 | -0.032 |
| SCAF11 (UniProt Q99590) | 0.021 | -0.06 | -0.069 | 0.229 | -0.069 | 0.543 | -0.037 | -0.106 | -0.05 | -0.012 |
| RSRC2 (UniProt Q7L4I2) | 0.02 | 0.022 | -0.018 | -0.095 | 0.002 | 0.052 | -0.058 | -0.039 | -0.022 | 0.087 |
| RNF14 (UniProt Q9UBS8) | 0.034 | 0.014 | 0.081 | -0.053 | 0.031 | 0.001 | 0.058 | 0.041 | -0.025 | -0.032 |
| RPS6KA1 isoform 2 (UniProt Q15418) | 0 | -0.259 | 0.138 | -0.066 | 0.03 | -0.199 | 0.002 | 0.066 | -0.026 | 0.021 |
| SACM1L (UniProt Q9NTJ5) | 0.026 | 0 | 0.062 | -0.094 | 0.031 | -0.065 | 0.058 | 0.005 | -0.055 | -0.096 |
| ROR2 (UniProt Q01974) | 0.028 | 0.007 | 0.081 | -0.031 | 0.049 | -0.007 | -0.025 | 0.097 | -0.04 | 0.083 |
| RECQL (UniProt P46063) | 0.031 | 0.033 | 0.112 | -0.082 | 0.051 | -0.057 | 0.001 | 0.003 | -0.011 | 0.056 |
| RFC3 (UniProt P40938) | 0.029 | 0.016 | 0.163 | 0.071 | 0.032 | -0.042 | -0.004 | 0.061 | -0.005 | 0.067 |
| RPTOR (UniProt Q8N122) | 0.012 | -0.188 | -0.031 | 0.033 | 0.045 | -0.115 | 0 | 0.01 | -0.009 | -0.114 |
| RAB5C isoform 2 (UniProt P51148) | -0.015 | 0.099 | 0.015 | -0.092 | 0.011 | -0.021 | -0.029 | 0.014 | 0.013 | 0.054 |
| RPL31 (UniProt P62899) | -0.08 | 0.079 | -0.56 | 0.396 | -0.158 | 0.35 | 0.029 | -0.001 | 0.173 | -0.167 |
